# Results as given in PubChem BioAssay (EPA / NIEHS).
# Active and inactive are the calls of the source. The calls were made as follows: active = hit-call score of the fitted dose curve at least 0.9, where 1 is the maximum; inactive = score below 0.9.
# Columns and labels:
# Conditions in all cases: mRNA level, 48 h; actives raise or lower the signal
# [1] = read-out: MicroRNA 122 (MIR122), gene 406906; test: LTEA_HepaRG_MIR122: Life Technologies and Expression Analysis (LTEA) Assay for MicroRNA 122 (MIR122) using HepaRG (AID 2283516); also: the transcript read is the microRNA miR-122
# Summary of the method: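 qRT-PCR read-out (TaqMan, Fluidigm array), normalized to three housekeeping genes; HepaRG cells dosed 48 h at 8 concentrations up to 100 uM in 0.5% DMSO, duplicate; gain or loss fitted against DMSO baseline.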
# [2] = read-out: matrix metalloproteinase-10 (MMP10), MMP10 (gene 4319); test: LTEA_HepaRG_MMP10: Life Technologies and Expression Analysis (LTEA) Assay for matrix metalloproteinase-10 (MMP10) using HepaRG (AID 2283517)
# Summary of the method: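 Expression measured by TaqMan qRT-PCR with ACTB/GAPDH/POLR2A normalisation after 48 h chemical exposure of HepaRG cells. Eight half-log concentrations, top 100 uM, 0.5% DMSO vehicle, duplicates; gain or loss fitted against vehicle.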
# MYC, MYC (gene 4609) = test: LTEA_HepaRG_MYC: Life Technologies and Expression Analysis (LTEA) Assay for MYC using HepaRG (AID 2283518)
# Summary of the method: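 MYC transcript changes, up or down relative to 0.5% DMSO, from TaqMan qRT-PCR normalized to three housekeeping genes. Human HepaRG cultures received chemicals for 48 h at eight half-log concentrations up to 100 uM, in duplicate.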
# [3] = read-out: matrix metalloproteinase-3 (MMP3), MMP3 (gene 4314); test: LTEA_HepaRG_MMP3: Life Technologies and Expression Analysis (LTEA) Assay for matrix metalloproteinase-3 (MMP3) using HepaRG (AID 2283519)
# Summary of the method: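 Fluidigm-based TaqMan qRT-PCR, normalized to ACTB, GAPDH and POLR2A and fitted bidirectionally versus 0.5% DMSO, measured transcript levels. Treatment: duplicate 48 h exposures of HepaRG cells, ~100,000/well, to eight half-log concentrations topping at 100 uM.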
# [4] = read-out: Paternally Expressed 10 (PEG10), PEG10 (gene 23089); test: LTEA_HepaRG_PEG10: Life Technologies and Expression Analysis (LTEA) Assay for Paternally Expressed 10 (PEG10) using HepaRG (AID 2283520)
# Summary of the method: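 qRT-PCR read-out: PEG10 mRNA normalised to three housekeeping genes, fitted bidirectionally against 0.5% DMSO vehicle. HepaRG cells received test chemicals for 48 h in serum-free induction medium, 8 points, top 100 uM, half-log steps.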
# [5] = read-out: Nuclear factor NF-kappa-B p105 subunit (Homo sapiens) (UniProt P19838); test: LTEA_HepaRG_NFKB1: Life Technologies and Expression Analysis (LTEA) Assay for Nuclear Factor Kappa B Subunit 1 (NFKB1) using HepaRG (AID 2283521)
# Summary of the method: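 Differentiated human HepaRG cells were exposed for 48 h in serum-free induction medium to eight concentrations (top 100 uM, half-log steps, 0.5% DMSO), in duplicate. NFKB1 mRNA was measured by TaqMan qRT-PCR, normalized to ACTB/GAPDH/POLR2A, and fitted bidirectionally against DMSO.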
# [6] = read-out: Protein phosphatase 2A (PPP2R4), PTPA (gene 5524); test: LTEA_HepaRG_PPP2R4: Life Technologies and Expression Analysis (LTEA) Assay for Protein phosphatase 2A (PPP2R4) using HepaRG (AID 2283522)
# Summary of the method: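 HepaRG, 48 h exposure, 8-pt half-log series from 100 uM, 0.5% DMSO vehicle, duplicates. Readout: PPP2R4 mRNA, Fluidigm qRT-PCR, housekeeping-normalized. Bidirectional curve fit vs DMSO baseline.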
# [7] = read-out: Phosphatase and tensin (PTEN), PTEN (gene 5728); test: LTEA_HepaRG_PTEN: Life Technologies and Expression Analysis (LTEA) Assay for Phosphatase and tensin (PTEN) using HepaRG (AID 2283523)
# Summary of the method: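 Read-out: TaqMan qRT-PCR of PTEN transcript, normalized to three housekeeping genes, fitted in both directions against 0.5% DMSO. Differentiated human HepaRG cultures received chemicals for 48 h, eight-point half-log series topping at 100 uM.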
# [8] = read-out: solute carrier (SLC22A1), SLC22A1 (gene 6580); test: LTEA_HepaRG_SLC22A1: Life Technologies and Expression Analysis (LTEA) Assay for solute carrier (SLC22A1) using HepaRG (AID 2283524)
# Summary of the method: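 Transcript level of SLC22A1 quantified by qRT-PCR (normalized to three housekeeping genes) after 48 h chemical exposure of HepaRG cells, eight concentrations up to 100 µM, half-log steps, 0.5% DMSO vehicle. Gain or loss relative to DMSO fitted bidirectionally.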
# [9] = read-out: Pyruvate Dehydrogenase Kinase 4 (PDK4), PDK4 (gene 5166); test: LTEA_HepaRG_PDK4: Life Technologies and Expression Analysis (LTEA) Assay for Pyruvate Dehydrogenase Kinase 4 (PDK4) using HepaRG (AID 2283525)
# Summary of the method: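 Readout is qRT-PCR of PDK4 transcript, normalized to three housekeeping genes, with bidirectional fitting against 0.5% DMSO vehicle. Differentiated HepaRG cells were treated 48 h in serum-free induction medium, duplicate wells, eight-point half-log series topping at 100 uM.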
# [10] = read-out: NAD(P)H dehydrogenase [quinone] 1 (NQO1), NQO1 (gene 1728); test: LTEA_HepaRG_NQO1: Life Technologies and Expression Analysis (LTEA) Assay for NAD(P)H dehydrogenase [quinone] 1 (NQO1) using HepaRG (AID 2283526)
# Summary of the method: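 qRT-PCR read-out (Fluidigm TaqMan), normalized to three housekeeping genes, after 48 h chemical exposure of HepaRG cells. Concentrations: eight points, top 100 uM, half-log steps, 0.5% DMSO vehicle. Gain or loss of signal fitted relative to DMSO.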
# [11] = read-out: Nuclear factor erythroid 2-related factor 2 (Homo sapiens) (UniProt Q16236); test: LTEA_HepaRG_NFE2L2: Life Technologies and Expression Analysis (LTEA) Assay for Nuclear factor erythroid 2-related factor 2 (NFE2L2) Transcription Factor using HepaRG (AID 2283527);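 also: TaqMan qRT-PCR transcript level normalised to ACTB GAPDH and POLR2A housekeeping genes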
# Summary of the method: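 NFE2L2 transcript level was read by qRT-PCR (housekeeping ACTB/GAPDH/POLR2A normalisation) after 48 h chemical treatment of HepaRG in serum-free induction medium. Duplicate 8-point half-log curves, top 100 uM, 0.5% DMSO vehicle; up- or down-regulation fitted against vehicle.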
# [12] = read-out: succinate dehydrogenase complex iron sulfur subunit B (SDHB), SDHB (gene 6390); test: LTEA_HepaRG_SDHB: Life Technologies and Expression Analysis (LTEA) Assay for succinate dehydrogenase complex iron sulfur subunit B (SDHB) using HepaRG (AID 2283528)
# Summary of the method: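 HepaRG, 48 h exposure, 8-pt half-log series from 100 uM in 0.5% DMSO, duplicates. Readout: SDHB mRNA by Fluidigm qRT-PCR vs housekeeping genes; bidirectional fit relative to DMSO.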
# [13] = read-out: Signal transducer and activator of transcription 3 (Homo sapiens) (UniProt P40763); test: LTEA_HepaRG_STAT3: Life Technologies and Expression Analysis (LTEA) Assay for Signal transducer and activator of transcription (STAT3) using HepaRG (AID 2283529)
# Summary of the method: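 STAT3 transcript quantified by qRT-PCR against three housekeeping genes (ACTB, GAPDH, POLR2A), fitted both directions relative to DMSO. HepaRG cultures exposed 48 h to eight half-log concentrations, top 100 uM, 0.5% DMSO, serum-free induction medium.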
# [14] = read-out: solute carrier (SLCO1B1), SLCO1B1 (gene 10599); test: LTEA_HepaRG_SLCO1B1: Life Technologies and Expression Analysis (LTEA) Assay for solute carrier (SLCO1B1) using HepaRG (AID 2283530)
# Summary of the method: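 SLCO1B1 transcript levels were quantified by TaqMan qRT-PCR using three housekeeping genes for normalization. This followed 48 h chemical exposure (100 uM top, half-log, 8 points, 0.5% DMSO) of HepaRG liver cells, with gain or loss fitted relative to DMSO.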
# [15] = read-out: sulfotransferase 2A1 (SULT2A1), SULT2A1 (gene 6822); test: LTEA_HepaRG_SULT2A1: Life Technologies and Expression Analysis (LTEA) Assay for sulfotransferase 2A1 (SULT2A1) using HepaRG (AID 2283531)
# Summary of the method: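 Expression change of SULT2A1, by qRT-PCR with three housekeeping-gene normalization, was scored bidirectionally versus DMSO. Cells: differentiated HepaRG, dosed in duplicate for 48 h across 8 points, highest 100 µM, half-log dilution, 0.5% DMSO.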
# [16] = read-out: Transforming Growth Factor (TGFA), TGFA (gene 7039); test: LTEA_HepaRG_TGFA: Life Technologies and Expression Analysis (LTEA) Assay for Transforming Growth Factor (TGFA) using HepaRG (AID 2283532)
# Summary of the method: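 TGFA transcript quantified by qRT-PCR (Fluidigm arrays) against three housekeeping genes, after 48 hours chemical treatment of HepaRG cells. Top concentration 100 uM with half-log dilutions, 8 points, duplicates, 0.5% DMSO.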
# [17] = read-out: Transforming Growth Factor (TGFB1), TGFB1 (gene 7040); test: LTEA_HepaRG_TGFB1: Life Technologies and Expression Analysis (LTEA) Assay for Transforming Growth Factor (TGFB1) Transporter using HepaRG (AID 2283533)
# Summary of the method: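 TGFB1 transcript measured by qRT-PCR with normalisation to three housekeeping genes (ACTB, GAPDH, POLR2A); human HepaRG line treated in duplicate for 48 hr with an 8-point series topping at 100 uM, 0.5% DMSO vehicle, bidirectionally fitted.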
# TIMP1, TIMP1 (gene 7076) = test: LTEA_HepaRG_TIMP1: Life Technologies and Expression Analysis (LTEA) Assay for TIMP1 using HepaRG (AID 2283534);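 also: TaqMan qRT-PCR signal normalized to ACTB GAPDH and POLR2A housekeeping genes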
# Summary of the method: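 Bidirectional change in TIMP1 transcript versus 0.5% DMSO, measured by TaqMan qRT-PCR with three housekeeping genes for normalization. HepaRG human liver cells dosed 48 h in duplicate, top concentration 100 uM with half-log dilutions.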
# [18] = read-out: Tumor necrosis factor receptor 1 (TNFRSF1A), TNFRSF1A (gene 7132); test: LTEA_HepaRG_TNFRSF1A: Life Technologies and Expression Analysis (LTEA) Assay for Tumor necrosis factor receptor 1 (TNFRSF1A) using HepaRG (AID 2283535)
# Summary of the method: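 mRNA measured by qRT-PCR (TaqMan, Fluidigm arrays) against ACTB/GAPDH/POLR2A housekeepers after 48 h chemical exposure of HepaRG cells. Top concentration 100 uM, half-log 8-point series, duplicates; vehicle 0.5% DMSO, both fit directions.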
# Nuclear factor erythroid 2-related factor 2 (Homo sapiens), sequence (Q16236 whole entry, looked up): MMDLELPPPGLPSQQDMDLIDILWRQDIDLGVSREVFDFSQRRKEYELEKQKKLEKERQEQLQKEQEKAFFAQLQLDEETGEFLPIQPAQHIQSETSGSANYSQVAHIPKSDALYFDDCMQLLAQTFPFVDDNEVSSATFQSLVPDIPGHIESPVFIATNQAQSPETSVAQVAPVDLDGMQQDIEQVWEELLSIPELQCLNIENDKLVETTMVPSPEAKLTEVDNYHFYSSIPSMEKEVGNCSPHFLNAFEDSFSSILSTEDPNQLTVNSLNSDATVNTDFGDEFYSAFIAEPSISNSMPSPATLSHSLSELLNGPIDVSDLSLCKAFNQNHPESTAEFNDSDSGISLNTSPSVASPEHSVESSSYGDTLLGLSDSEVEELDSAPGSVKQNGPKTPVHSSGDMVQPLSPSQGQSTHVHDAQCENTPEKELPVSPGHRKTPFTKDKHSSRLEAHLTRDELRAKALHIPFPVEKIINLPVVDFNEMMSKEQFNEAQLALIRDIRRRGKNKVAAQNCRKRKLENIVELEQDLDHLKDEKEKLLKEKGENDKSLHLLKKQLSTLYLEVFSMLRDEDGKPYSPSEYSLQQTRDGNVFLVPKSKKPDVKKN
# Signal transducer and activator of transcription 3 (Homo sapiens), sequence (P40763 whole entry, looked up): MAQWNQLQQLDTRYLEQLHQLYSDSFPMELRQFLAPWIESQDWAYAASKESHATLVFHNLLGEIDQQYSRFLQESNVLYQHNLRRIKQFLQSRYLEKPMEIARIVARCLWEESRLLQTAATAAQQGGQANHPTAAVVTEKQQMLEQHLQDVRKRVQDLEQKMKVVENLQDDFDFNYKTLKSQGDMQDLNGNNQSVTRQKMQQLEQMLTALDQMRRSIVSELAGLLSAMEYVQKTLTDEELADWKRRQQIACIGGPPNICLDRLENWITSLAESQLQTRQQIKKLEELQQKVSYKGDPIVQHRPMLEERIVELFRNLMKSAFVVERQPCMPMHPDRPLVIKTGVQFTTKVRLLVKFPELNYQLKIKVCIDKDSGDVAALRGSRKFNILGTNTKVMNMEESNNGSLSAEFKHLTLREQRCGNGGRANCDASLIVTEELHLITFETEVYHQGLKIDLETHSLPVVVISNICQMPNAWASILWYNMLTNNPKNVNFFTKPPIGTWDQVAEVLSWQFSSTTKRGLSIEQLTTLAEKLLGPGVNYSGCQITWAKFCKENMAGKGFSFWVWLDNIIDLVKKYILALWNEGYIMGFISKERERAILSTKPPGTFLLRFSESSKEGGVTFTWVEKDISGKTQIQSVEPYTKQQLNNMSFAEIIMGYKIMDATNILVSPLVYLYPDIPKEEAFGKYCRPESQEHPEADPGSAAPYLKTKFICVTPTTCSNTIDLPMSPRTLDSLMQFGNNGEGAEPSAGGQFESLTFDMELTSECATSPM
# Nuclear factor NF-kappa-B p105 subunit (Homo sapiens), sequence (P19838 whole entry, looked up): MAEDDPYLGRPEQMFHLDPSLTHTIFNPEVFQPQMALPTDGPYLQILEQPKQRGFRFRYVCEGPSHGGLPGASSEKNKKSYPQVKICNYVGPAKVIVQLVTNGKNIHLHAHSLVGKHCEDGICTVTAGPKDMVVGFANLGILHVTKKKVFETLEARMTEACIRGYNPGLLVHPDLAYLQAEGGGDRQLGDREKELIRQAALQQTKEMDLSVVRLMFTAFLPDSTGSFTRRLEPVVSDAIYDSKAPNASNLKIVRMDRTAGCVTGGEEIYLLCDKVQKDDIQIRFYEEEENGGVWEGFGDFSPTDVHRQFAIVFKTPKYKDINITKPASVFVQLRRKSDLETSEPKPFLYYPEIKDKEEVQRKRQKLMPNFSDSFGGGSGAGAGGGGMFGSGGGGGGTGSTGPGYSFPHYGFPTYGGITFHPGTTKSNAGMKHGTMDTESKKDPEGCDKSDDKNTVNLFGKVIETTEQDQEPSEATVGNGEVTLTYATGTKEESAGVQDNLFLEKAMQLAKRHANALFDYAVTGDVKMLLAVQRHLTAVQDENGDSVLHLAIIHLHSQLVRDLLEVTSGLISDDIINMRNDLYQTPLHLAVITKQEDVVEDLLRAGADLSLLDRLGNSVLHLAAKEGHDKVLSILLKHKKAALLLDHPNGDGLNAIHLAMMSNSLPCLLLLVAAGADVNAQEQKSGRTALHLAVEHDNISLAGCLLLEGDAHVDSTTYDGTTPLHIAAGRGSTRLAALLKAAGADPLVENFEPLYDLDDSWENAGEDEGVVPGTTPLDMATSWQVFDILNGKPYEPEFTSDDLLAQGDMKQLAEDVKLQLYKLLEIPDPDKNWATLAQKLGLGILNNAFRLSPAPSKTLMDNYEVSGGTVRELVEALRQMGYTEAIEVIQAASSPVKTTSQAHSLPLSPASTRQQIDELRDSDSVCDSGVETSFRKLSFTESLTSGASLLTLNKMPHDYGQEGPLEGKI
structure (smiles),measurement,setting,value
O=C(O)c1ccc([N+](=O)[O-])cc1,outcome,[1],inactive
same,outcome,[2],inactive
same,outcome,"MYC, MYC (gene 4609)",inactive
same,outcome,[3],inactive
same,outcome,[4],inactive
same,outcome,[5],inactive
same,outcome,[6],inactive
same,outcome,[7],inactive
same,outcome,[8],inactive
same,outcome,[9],inactive
same,outcome,[10],inactive
same,outcome,[11],inactive
same,outcome,[12],inactive
same,outcome,[13],inactive
same,outcome,[14],inactive
same,outcome,[15],inactive
same,outcome,[16],inactive
same,outcome,[17],inactive
same,outcome,"TIMP1, TIMP1 (gene 7076)",inactive
same,AC50,[18],646 nM (active)
